# Source: the supplement of paper PMC11417369
# ± gives the standard deviation of the averaged measurements. Over roughly 25,000 sequences, “ln(normalized median fluorescence intensity)” has its median near 8.6; the highest 2% begin near 10. The entries come from a sample that favours the highest values as a whole.
# System: PfAP2-EXP AP2 domain (GST-tagged)
# Assay: gcPBM binding intensity (ln(normalized median fluorescence intensity)); higher = stronger DNA binding
# How it was run: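 Alexa488 anti-GST antibody, scanned at 488 nm, detected GST-tagged P. falciparum DNA-binding domains that had been expressed in E. coli and incubated for 1 h on an Agilent 4 × 180k array. The array carried primer-extended double-stranded 36-bp intergenic genomic probes and negative controls. Binding intensity is the highest Masliner-normalised natural-log median intensity across replicate spots of either orientation of each probe.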
row,Sequence,gcPBM binding intensity (ln)
1,ATATATATATATATTTGTACAGATTTATATTATAAT [XGTACX_site7612],9.96 ± 0.23
2,TACAAGCCCAATTCAAGTACATATATATATATATAT [XGTACX_site5569],10.2 ± 0.44
3,TAATGAAAAAATAAAAGAATAAATAAATAAATAAAT [TGCATGCA_negctrl_site130],8.77 ± 0.3
4,AAATATATATATATATGTACACACACACATATAAAT [XGTACX_site847],8.5 ± 0.3
5,TAATTTTTTATATATTGTACAAATAATATATGATGT [XGTACX_site268],8.46 ± 0.23
6,ATTTATTTTATTTTCACACACAAAAATAAATATCCG [CACACA_site2414],8.44 ± 0.44
7,CTATATATATATTTCAGTACATATTAAGAATATATA [XGTACX_site4860],8.31 ± 0.38
8,AGATTTAAATATCATACACACTTTATCTATAATACA [CACACA_site6581],8.32 ± 0.4
9,ACATTATATAAAATATGTACACATAAATAAATAAAT [XGTACX_site5031],8.73 ± 0.41
10,AACAGACGAAGACACACACACATATATATATATATA [CACACA_site1020],10.2 ± 0.21
11,AATATATGTAAATGGACACACACATATATATATATA [CACACA_site9220],10 ± 0.28
12,AAAAAAAAAAAATACACACACATATATATATATATA [CACACA_site2224],10.2 ± 0.23
13,TATAAAATATAATTAGCACACATATATAAAATATAT [CACACA_site9355],8.21 ± 0.34
14,TATAATAAATCGAACTGTACATATATATATATATAT [XGTACX_site7097],10.2 ± 0.33
15,ACAAAAAAATGAAAAGAAAAAGATATACCCCAATAT [CACACA_negctrl_site509],8.99 ± 0.8
16,ACATATATATAATATATATATCATCATATTTTCTTA [CACACA_negctrl_site853],8.27 ± 0.39
17,ATGCATATATTTATGTGTACATATATTTGTAGGGGG [XGTACX_site6063],10.6 ± 0.19
18,ATATCACATATATATATATATATATATATATATATA [XGTACX_negctrl_site463],9.95 ± 0.61
19,TAAAAATATTTTCATTGTACATATATATAAATATAT [XGTACX_site1123],8.4 ± 0.33
20,ATATATATATATATATGTACACATAAAAAGAAAGAA [XGTACX_site1603],10.2 ± 0.21
21,ATATATAATTAATTTTGTACACATAAAAAAAAAAAT [XGTACX_site6647],8.59 ± 0.42
22,ATTCTAAATAATAAGAGTACAAATAATATGGAGAAG [XGTACX_site5209],9.12 ± 0.51
23,TATATTGCCCTTCACACACACACATATATATATATA [CACACA_site2492],10.2 ± 0.28

row,Sequence,gcPBM binding intensity (ln)
1,TTAAAAAAAATATAATGTACTTGTAGAATTATATTT [XGTACX_site6220],8.09 ± 0.26
2,TGTTATATGTTCAAATGTACAAATCATATACATGTT [XGTACX_site3192],8.45 ± 0.38
3,ATATATATATATATATGTACATACTATACAATAATT [XGTACX_site3546],10.4 ± 0.29
4,ATTTTGGAAATAATATGTACATATACATAATATATA [XGTACX_site4177],8.36 ± 0.29
5,AAAAAAAAAAAAAAAAAAAAAAAAAAATATATATAT [CACACA_negctrl_site271],9.795 ± 0.049
6,CATGTTCATCAGAACGCACACATAATGGTTTACTTA [CACACA_site898],8.47 ± 0.3
7,ATATTCATATATTTACGTACATACATTTATATATTT [XGTACX_site7644],8.85 ± 0.37
8,ATACAATAATATAAATGTACAAATTATATCTTCATT [XGTACX_site8994],8.37 ± 0.33
9,CATATGATATTATTTTGTACTTATTACAAATATGAA [XGTACX_site7929],8.4 ± 0.42
10,TATAAAATACTGTATCGATGGGGGAGGGCGCAGGGG [TGCATGCA_negctrl_site250],10.3 ± 0.11
11,CATTATTATTTTATAACACACACATATATATTATAT [CACACA_site8405],8.48 ± 0.34
12,TTAACCTTTATATAATACGTATCATCCTCATATATA [CACACA_negctrl_site86],8.95 ± 0.61
13,ATTAATTTTAATAAAGGTACACGTAGTTTTTTATTA [XGTACX_site7868],8.16 ± 0.34
14,AAAAAAAAAAGACACACACACATATAAATATAAATA [CACACA_site6899],8.75 ± 0.38
15,CATATAAATAAACACACACACACATATATATATATA [CACACA_site5309],10.2 ± 0.29
16,AAAAAAAAAAAAAATACACACATATATATATATATA [CACACA_site85],10.1 ± 0.34
17,GTTATTAAATAATTCACACACATATATAAATAAATA [CACACA_site7129],8.31 ± 0.48
18,TGAAGGATATATTCCGTGCACATATAAATATATACA,8.735 ± 0.007
19,ATATATATATATGATACATGCATATATTTTTTCTTC [TGCATGCA_site216],9.99 ± 0.13
20,AGTATAGATGTATACACACACCAAACGTTAAAAAAA [CACACA_site7443],8.71 ± 0.53
21,TACATTGTATACATATGTACACATATATATATATAT [XGTACX_site6174],10.1 ± 0.4
22,AAAAAAAAAGAAAAATGTACATACATAAATATATAT [XGTACX_site5664],8.57 ± 0.45
23,ATGCAAATGTGCATCACACACACTAATGGGTATGTA [CACACA_site2893],8.39 ± 0.38
